Laboratory results taken from ChEMBL document CHEMBL3988442, “University of Dundee, Small-Polar-MMV Screening Library” (2021).
In all, about 48,000 compounds went through this assay and about 13,000 (27%) showed an effect of 50% or more. Some of the results follow.

Test system: Wolbachia pipientis
Experiment: Anti-Wolbachia Cell-Based Screen
Assay type: functional
Set-up: scale not given: in the data most compounds retested in dose-response had high values
Settings: 5 µM

Structure (SMILES) | Percent Effect [%]
CCN(CC(=O)NCc1nc(C2CC2)no1)Cc1ccc(Cl)cc1 | 3.966
CC(C)N(C)C[C@H]1OC[C@@H]2CCN(Cc3cccc(C#N)c3)C[C@@H]21.O=C(O)C(F)(F)F.O=C(O)C(F)(F)F | 7.862
Cc1ncsc1CCN(C)C1CCN(c2ncnc3[nH]cnc23)CC1 | 13.21
Cn1ccnc1CCNS(=O)(=O)Cc1cccc(C#N)c1 | 3.021
Cc1noc(C2CCC3(CCN(C(=O)c4ccncn4)CC3)O2)n1 (configuration not stated) | 97.14
CC(C)Nc1cc(N2CCC(n3cc(C4CC4)nn3)CC2)ncn1 | 77.15
O=C(c1cscn1)N1CCC2(COc3ncccc3S(=O)(=O)N2)C1 (configuration not stated) | 87.78
CCc1noc(C(C)N2CCC(NS(=O)(=O)c3cccs3)CC2)n1 (configuration not stated) | -6.324
Cc1noc(C)c1CN1CCn2c(COC(C)C)nnc2C1 | -15.51
COCc1cn(CC2CCN(Cc3cc(C)[nH]n3)CC2)nn1 | 114.7
COc1cccc(CN2CCCCC2CN2CCOCC2)c1F (configuration not stated) | 24.12
Cc1cccc(OC2CCN(C(=O)NCCn3ccnc3)CC2)c1C | -9.4
CC1(c2ccccc2)CCCN(Cc2nnc(-c3cccnc3)o2)C1 (configuration not stated) | -17.9
CNC(=O)CN(C)C(=O)c1ccc(-c2nc(C)cs2)cc1 | 115.5
CCOC(=O)C1CCN(C(=O)c2cc(F)ccc2-n2cnnn2)CC1 | 122.3
O=C(CNC(=O)c1ccc(Cl)cc1)Nc1nccs1 | 62.52
CC(=O)NCC(=O)N1Cc2cc(-c3cc[nH]n3)ccc2C1c1cnco1 (configuration not stated) | -23.15
COc1ccc(CNC(c2cccc(F)c2)c2cnn(C)c2)cc1 (configuration not stated) | 4.131
Cn1cnc2c1C(C(=O)N1CCCC1)N(CC1CC1)CC2.O=C(O)C(F)(F)F (configuration not stated) | 6.577
CSCCC(=O)N1CCCN(Cc2cnn(C(C)C)c2)CC1 | 82.47
CC[C@@H](CO)NC(=O)c1coc(COc2ccc(OC)cc2)n1 | -6.129
Cc1cc(C)n(CC2CN(Cc3nc4ccccc4s3)CCO2)n1 (configuration not stated) | 100.5
Cc1cc(CC(C)Nc2nc(-c3cccnc3)nc3c2CNC3)[nH]n1 (configuration not stated) | -2.115
c1ccc2oc(CCCN3CCOC(Cn4cncn4)C3)nc2c1 (configuration not stated) | 115.2
COc1ccccc1C(=O)N1CCN(CCc2scnc2C)CC1 | -5.378
Cc1ncsc1CCN(C)Cc1cc2n(n1)CCN(Cc1ncc[nH]1)C2 | 0.3121

Structure (SMILES) | Percent Effect [%]
COc1ccc(C[C@H]2CN(c3cc(OC)ncn3)CC[C@@H]2OC)cc1.O=C(O)C(F)(F)F | -9.694
Cc1nc2[nH]cnc(NCCN3CCOCC3)c-2n1 | 110.5
O=C1CCN(C(=O)C2(c3ccc(F)cc3)CCCC2)CCN1 | -16.8
CCOC(=O)C1CCN(C(=O)Cn2ccc3cc(Br)ccc32)CC1 | 16.73
CN1CCOC(CNCc2coc(-c3cccs3)n2)C1 (configuration not stated) | 12.46
COc1cc(N2CC[C@@H]3O[C@@H](c4ccnc(C)n4)C[C@H]3C2)ncn1 | -12.7
O=C(c1cccc(S(=O)(=O)NCCc2cscn2)c1)N1CCOCC1 | -14.28
Cc1n[nH]c(C2CN(C(=O)CCc3ccsc3)CCO2)n1 (configuration not stated) | -9.569
CC(C)NC(=O)[C@@H]1CN(Cc2nccs2)C[C@H]2OCC[C@H]21 | -53.61
Cc1cnc(C)c(N2CCN(CC3CCCO3)CC2)n1 (configuration not stated) | 94.75
CC(C)(C)Cc1nnc(NCc2cccc(C#N)c2)o1 | -57.27
CCN1CCN(C)C(=O)C12CCN(Cc1ccsc1)CC2.O=C(O)C(F)(F)F | -27.74
CCC(CNC(=O)c1ccccn1)N1CCc2ccccc2C1 (configuration not stated) | 2.728
Cc1cc(C)nc(CN(C)C(=O)c2cccc(CCC(C)(C)O)c2)c1 | 33.03
COc1ccc(C2CC(=O)Nc3c2cnn3C2CCCC2)cc1 (configuration not stated) | -0.6699
CN(CC1(CO)CCCC1)c1nc2c(c(=O)[nH]1)Cc1ccccc1OC2 | 6.752
CC(=O)N(C/C=C/c1ccccc1)CCO | -9.29
CCOc1cccc(CN(Cc2cnn(C)c2)CC(C)C)c1O | 5.177
O=C(CC1CC1)N1CCC2(CC1)CC(Oc1ccccc1)CO2 (configuration not stated) | -7.215
COCC(=O)N1CCC(c2nccnc2Oc2cccnc2C)CC1 | 0.288
CN(C)CC1CN(Cc2coc(-c3cccs3)n2)CCO1 (configuration not stated) | -7.744
Cc1ccccc1C(=O)Nc1ccc([C@H]2OCC(=O)N(C)[C@@H]2CO)cc1 | -10.53
CCOc1nnc(CN(Cc2ccccc2)CC(O)c2ccco2)s1 (configuration not stated) | 2.067
CNc1c(NCc2ccco2)c(=O)c1=O | 113.6
CCN(CC)c1ccc2ccc(C(=O)N(CCOC)CCOC)cn12.O=C(O)C(F)(F)F | 4.611
O=C(CS(=O)(=O)Cc1ccccc1)NC1CCCCNC1=O (configuration not stated) | 109
